Records with an inconclusive call do not appear. The source made the active and inactive calls. Calls follow the shape of the dose curve; as a rule, active = well fitted inhibition curve with a large enough effect; inconclusive = small, poorly fitted or top-dose-only effect; inactive = no such curve, though single readings can be large or run the other way.
Potency is read from the fitted curve at half-maximal effect.

In the experiment the target is Aldehyde dehydrogenase 1A1 (Homo sapiens) (UniProt P00352). The experiment is described as follows: qHTS for Inhibitors of the Aldehyde Dehydrogenase Family (ALDH1A1) Confirmatory screens (AID 2061316). Also: nearly all actives have a fitted effect of over 65% in size. As to conditions: ALDH inhibition qHTS; series mostly up to 47.3 µM. A general note: qHTS replaces the single test concentration by a dilution series.
`CNc1sc(-c2cccc3ccccc23)nc1C#N`: the Potency is 5.04 µM (active).

For the molecule `Cc1cccc(NC(=O)N2CC(Oc3ccc(-c4nc(C)no4)cc3)C2)c1`, the Potency result was “inactive”.

Turning to `CN(C)CCCNc1cc(O)c2ncccc2c1`, the Potency was 4 µM (active).

In the case of `Cc1nnc2ccc(N3CCC(NC(=O)c4cccc(C(F)(F)F)c4)CC3)nn12`, the Potency entry was “inactive”.

Turning to `CCc1ccc(-n2c(=O)c3cccnc3n2CC(=O)N(CC)c2cccc(C)c2)cc1`, the Potency was 11.5 µM (active).

On to `O=C(CSc1nc2ncccc2o1)Nc1ccc(Cl)cc1F`, for which the Potency result was “inactive”.

Consider `N#CNC(=O)c1ccc(-n2cccc2/C=C2\NC(=O)N(CC(=O)Nc3ccc(F)cc3)C2=O)cc1`, for which the Potency entry is “inactive”.

`Cc1ccc(OCCn2c(CCNC(=O)c3ccccc3N)nc3ccccc32)cc1`: the Potency is 7.12 µM (active).

`CCOC(=O)Cn1c(=O)oc2cc(S(=O)(=O)N3CCN(c4ccc(Cl)cc4)CC3)ccc21`: the Potency entry is “inactive”.

On to `CCc1ccc(-c2nn3c(C)nnc3s2)cc1NC(=O)c1ccc(-c2cccc(Cl)c2)o1`, for which the Potency was 5.04 µM (active).

Turning to `CC(=O)Nc1sc2c(c1-c1ccco1)CCNC2`, the Potency is 25.2 µM (active).

With `CN(Cc1ccc(-c2ccc(C#N)cc2)o1)c1ccc(N2CCN(C(=O)OC(C)(C)C)CC2)cc1`, the Potency is 11.3 µM (active).

On to `CC(C)(O)c1ccccc1CC[C@H](SCC1(CC(=O)O)CC1)c1cccc(/C=C/c2ccc3ccc(Cl)cc3n2)c1`, for which the Potency was 22.5 µM (active).

Regarding `CCn1cnc2c(Nc3ccc(CC(=O)N=C(N)N)cc3)nc(C#N)nc21`, the Potency result was “inactive”.

For the molecule `Cc1ccc(NS(=O)(=O)c2cc3c(cc2-c2ccco2)NC(=O)CO3)cc1C`, the Potency was 11.3 µM (active).

On to `Cc1ccnc(NC(=S)N2CCN(c3ccc(Cl)cc3Cl)CC2)c1`, for which the Potency is 7.98 µM (active).

Turning to `O=C(NCc1ccc2c(c1)OCO2)c1csc(N2CCN(c3ccc(F)cc3)CC2)n1`, the Potency is 4.47 µM (active).

As for `Cc1cc(N(C)S(=O)(=O)c2ccc(NC(=O)Cc3ccc(Cl)c(Cl)c3)cc2)no1`, the Potency is 12.7 µM (active).

As for `COC(=O)c1ccnc(NCc2ccc(O)c3ncccc23)c1`, the Potency was 11.3 µM (active).

For `CC(=O)Nc1sc2c(c1-c1ccc(N(C)C)cc1)CCNC2`, the Potency was 11.3 µM (active).

Regarding `O=C(Nc1cccc(Br)c1)c1cc(-c2ccc3c(c2)OCCO3)on1`, the Potency result was “inactive”.

Regarding `COc1ccc(C2Nc3ccc(Cl)cc3C(=O)N2Cc2ccccc2)cc1COc1ccc(NC(C)=O)cc1` (centres undefined), the Potency is 22.5 µM (active).

In the case of `CC(=O)Nc1sc2c(c1-c1ccc(N3CCN(C)CC3)cc1)CCNC2`, the Potency entry was “inactive”.

As to `O=C(NCC(=O)N1CCC(c2ccccc2)CC1)c1cccc(-c2ccc(C(F)(F)F)cc2)c1`, the Potency entry was “inactive”.
